Experimental findings from PubChem BioAssay (Tox21) are described below.

Assay [1] in a line: qHTS assay to identify small molecule antagonists of the estrogen related receptor signaling pathway with the pleiotropic PPARgamma coactivator (PGC) from Tox21 10K library - cell viability counter screen (AID 1224840; active = well fitted cell-killing curve with a large enough effect in the repeat runs, not every such curve was filed as active; also: nearly all actives have a fitted effect of over 40% in size). The method in brief: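 Viability counter screen, PGC/ERR cells: 17.5 h compound exposure at 37 C, CellTiter-Fluor fluorescence endpoint.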
For orientation: Quantitative high-throughput screening tests each substance at several concentrations.

Assay [2] addresses Thyrotropin receptor (Homo sapiens) (UniProt P16473). Put plainly: qHTS assay to identify small molecule agonists of the thyroid stimulating hormone receptor (TSHR) signaling pathway (AID 1224843; calls by dose curve; also: nearly all actives have a fitted effect of over 45% in size). The procedure, abridged: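 HEK293/TSHR, 800 cells/well; cpd 30 min RT; add cAMP-d2 + anti-cAMP-cryptate, 1 h RT; fluorescence read on plate reader. 15-pt titration, n=3.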
The nature of assay [3]: qHTS assay to identify small molecule agonists of the hypoxia (HIF-1) signaling pathway - cell viability counter screen (AID 1224844; calls by dose curve; also: nearly all actives have a fitted effect of over 50% in size). The procedure, abridged: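 Same wells as the HIF-1 reporter screen; ME-180 cells carrying HRE-bla, 17 hr treatment at 37C; CellTiter-Glo luminescence read after 30 min at room temperature.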
The nature of assay [4]: qHTS assay to identify small molecule agonists of H2AX (AID 1224845; active = well fitted activation curve with a large enough effect in the signal ratio in the repeat runs, not every such curve was filed as active; the % refers to the signal ratio). The method in brief:
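Wild-type CHO-K1 cells, plated overnight, exposed 3hr at 37C to 15 concentrations (0.76% DMSO final). Lysed, then HTRF anti-pH2AX (S139) cryptate and anti-H2AX-d2 antibodies, 24 hr room temperature; 665/620 nm emission read.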

Assay [5] in a line: qHTS assay to identify small molecule agonists of the hypoxia (HIF-1) signaling pathway (AID 1224846; active = well fitted activation curve with a large enough effect in the signal ratio in the repeat runs, not every such curve was filed as active; the % refers to the signal ratio). The procedure, abridged: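 In ME-180 cells bearing an HRE-bla construct, 17 h treatment with DMSO-dissolved compounds at 37C was followed by CCF4-AM loading to quantify reporter induction.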
Assay [6] is described as follows: qHTS assay to identify small molecule agonists of H2AX - cell viability counter screen (AID 1224847; calls by dose curve; also: nearly all actives have a fitted effect of over 30% in size; also: potency is read from the fitted curve at half-maximal effect; as to activity change, negative = cytotoxicity: top concentration of the series differs between compounds). The procedure, abridged: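 Cytotoxicity counter screen in wild-type CHO-K1 cells: a 3 hr compound treatment at 37C across 15 concentrations, followed by CellTiter-Glo luminescence to gauge viable cells.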
The nature of assay [7]: qHTS RealTime-Glo MT Cell Viability Assay in HepG2 cells - 24 hour (AID 1224867). Also: nearly all actives have a fitted effect of over 50% in size. The procedure, abridged: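 Compound treatment began 5 h after plating HepG2 cells (600/well) with NanoLuc luciferase and prosubstrate. Plates stayed at 37 C for 40 h; luminescence was captured at six time points, 0 h through 40 h.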
Assay [8] in a line: qHTS RealTime-Glo MT Cell Viability Assay in HEK293 cells - 32 hour (AID 1224868). Also: nearly all actives have a fitted effect of over 50% in size. Also: potency is read from the fitted curve at half-maximal effect. As to activity change, negative = cytotoxic: top concentration of the series differs between compounds. The method in brief: (§1)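 Quantitative high-throughput screen of the Tox21 10K library in HEK293: cells and RealTime-Glo reagents plated together, compound added at 5 h, luminescence monitored through 40 h at 37 C.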
The nature of assay [9]: A CellTox Green Cytotoxicity Assay to monitor cytotoxicity in HEK293 cells - 0 hour (AID 1224869). Also: nearly all actives have a fitted effect of over 50% in size. The method in brief:
(§2)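 Homogeneous no-lysis format: HEK293 cell suspension mixed with CellTox Green reagent, seeded, incubated 5 h at 37 C/5% CO2, then dosed by pintool with compound in DMSO.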

Assay [10] is described as follows: qHTS RealTime-Glo MT Cell Viability Assay in HepG2 cells - 40 hour (AID 1224870). Also: nearly all actives have a fitted effect of over 50% in size. The method in brief: (§3)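 HepG2 cells (600/well) mixed with RealTime-Glo MT reagent, settled 5 h at 37 C/5% CO2 before compound addition. Nonlytic NanoLuc luminescence from viable-cell prosubstrate reduction read repeatedly during 40 h treatment at 37 C.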
Assay [11] is described as follows: qHTS RealTime-Glo MT Cell Viability Assay in HEK293 cells - 40 hour (AID 1224874). Also: nearly all actives have a fitted effect of over 50% in size. Also: potency is read from the fitted curve at half-maximal effect. Particulars: RealTime-Glo luminescence; max response: active compounds read low. The method in brief:
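Measured as luminescence from the same continuously cultured HEK293 wells at successive time points (0, 8, 16, 24, 32, 40 h) after compound addition. Reagent present from seeding; dosing at 5 h; incubation 37 C.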

Assay [12] is described as follows: A CellTox Green Cytotoxicity Assay to monitor cytotoxicity in HEK293 cells - 24 hour (AID 1224875). Also: nearly all actives have a fitted effect of over 45% in size. Also: potency is read from the fitted curve at half-maximal effect. As to activity change: series mostly up to about 77 µM. The procedure, abridged: as §2
Assay [13] can be described thus: A CellTox Green Cytotoxicity Assay to monitor cytotoxicity in HepG2 cells - 16 hour (AID 1224876). Also: nearly all actives have a fitted effect of over 45% in size. The method in brief:
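Fluorescent DNA-binding dye, 600 HepG2 cells/well, 5 h preincubation then compound in DMSO; same plates read at 0–40 h, 37 C.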

Assay [14] in a line: qHTS RealTime-Glo MT Cell Viability Assay in HEK293 cells - 16 hour (AID 1224872). The method in brief:
as §1

Assay [15] can be described thus: qHTS RealTime-Glo MT Cell Viability Assay in HepG2 cells - 8 hour (AID 1224873). Also: nearly all actives have a fitted effect of over 55% in size. The procedure, abridged: as §3
Assay [16] in a line: A CellTox Green Cytotoxicity Assay to monitor cytotoxicity in HEK293 cells - 40 hour (AID 1224871). Also: nearly all actives have a fitted effect of over 45% in size. The procedure, abridged:
as §2

A number with no mark means an inactive call. Records with an inconclusive call do not appear. Calls of active or inactive are those of the source. Unless noted, calls follow the shape of the dose curve; as a rule, active = well fitted curve in the direction sought with a large enough effect in the repeat runs; inconclusive = weak or mixed curves; inactive = no such curve, though single readings can be large; an effect the other way counts as inactive or inconclusive.
% is scaled to controls: 0 for no effect and ±100 for the full control effect.

Thyrotropin receptor (Homo sapiens), sequence (P16473 whole entry, looked up): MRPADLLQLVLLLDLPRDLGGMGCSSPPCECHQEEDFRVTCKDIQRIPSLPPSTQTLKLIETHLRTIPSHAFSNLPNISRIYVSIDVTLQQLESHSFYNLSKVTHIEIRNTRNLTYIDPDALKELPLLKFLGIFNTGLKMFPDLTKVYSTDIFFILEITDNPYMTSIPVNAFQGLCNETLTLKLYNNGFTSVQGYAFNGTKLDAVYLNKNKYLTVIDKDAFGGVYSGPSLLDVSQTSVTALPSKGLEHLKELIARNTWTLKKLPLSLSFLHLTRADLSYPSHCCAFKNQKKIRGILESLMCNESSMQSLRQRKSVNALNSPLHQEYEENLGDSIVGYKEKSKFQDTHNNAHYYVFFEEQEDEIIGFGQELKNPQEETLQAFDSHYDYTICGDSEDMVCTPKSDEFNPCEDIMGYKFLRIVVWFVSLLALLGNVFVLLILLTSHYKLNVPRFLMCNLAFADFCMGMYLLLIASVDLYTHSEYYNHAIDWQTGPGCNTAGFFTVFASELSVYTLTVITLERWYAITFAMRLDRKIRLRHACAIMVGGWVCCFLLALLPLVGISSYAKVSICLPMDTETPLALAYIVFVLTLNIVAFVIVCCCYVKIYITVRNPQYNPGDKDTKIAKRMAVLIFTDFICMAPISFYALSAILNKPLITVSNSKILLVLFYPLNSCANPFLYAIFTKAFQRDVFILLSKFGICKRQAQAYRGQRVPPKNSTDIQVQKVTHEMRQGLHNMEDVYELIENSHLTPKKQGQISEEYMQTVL

On to `CCn1c2ccccc2c2ccccc21`, for which the Potency result in [1], in assay [2], in assay [3], in assay [4], in assay [5] and in [6] was “inactive” throughout. Further, the Potency result in [7], in assay [8], in assay [9], in assay [10], in [12] and in [13] was “inactive” each time. Besides, in assay [11], the max response was -15.2%.

Consider `CC(C)=CCC[C@H](C)CC=O`, for which the Potency result in assay [1], in assay [2], in [3], in [4], in assay [6] and in assay [7] was “inactive” throughout. Further, the Potency entry in [8], in assay [9], in assay [10], in [14], in assay [15] and in assay [13] was “inactive” in each case. In addition, in [11], the max response is 11.6%.

`CC(CC(C)(C)C)CC(C)(C)CC(C)(C)C` (stereo unspecified): the Potency entry in assay [1], in [2], in assay [3], in [4], in assay [5] and in assay [6] was “inactive” each time. Also, the Potency entry in assay [7], in assay [8], in assay [9], in assay [16], in [14] and in assay [15] was “inactive” each time. The Potency result in [12] and in assay [13] was “inactive” throughout. The max response in [11] is 3.32%.

Regarding `O=C(O)CN(CCCN(CC(=O)O)CC(=O)O)CC(=O)O`, the viability change, negative = cytotoxic in [1] is -3.45% [at 19 µM]; in [15] it was -18.6% [at 15.8 µM]. For the same compound, the activation in assay [2] was -0.184% [at 19 µM]; in [5] it was 1.13% [at 15.8 µM]. Besides, the activity change, negative = cytotoxicity in assay [3] is -18% [at 15.8 µM]; in assay [6], 0.112% [at 31.6 µM]; in [7], -3.25% [at 15.8 µM]. The activation (H2AX phosphorylation) in assay [4] was 1.1% [at 31.6 µM]. Moreover, the activity change, negative = cytotoxic in assay [8] was -12.4% [at 15.8 µM]; in assay [10], 22.2% [at 15.8 µM]. In addition, in assay [9], the cytotoxicity is -2.37% [at 15.8 µM]. For the same compound, the cytotoxicity increase in assay [16] was 0.268% [at 15.8 µM]; in [13] it was -15.6% [at 15.8 µM]. Further, the max response in assay [11] is -7.68%. Also, the activity change in [12] was 1.78% [at 15.8 µM, active compounds read high].

On to `CCC(O)CO` (stereo unspecified), for which the Potency result in assay [1], in assay [2], in assay [3], in assay [4], in assay [5] and in [6] was “inactive” each time. Further, the Potency result in [7], in [8], in assay [9], in assay [10], in assay [15] and in assay [12] was “inactive” throughout. The Potency entry in assay [13] is “inactive”. Also, the max response in assay [11] was -1.31%.

Take `C/C=C/C(=O)OCC(C)C`: the Potency entry in assay [1], in assay [2], in assay [3], in assay [4], in assay [5] and in assay [6] was “inactive” throughout. Besides, the Potency entry in assay [7], in assay [8], in assay [9], in assay [10], in assay [14] and in [15] was “inactive” each time. Moreover, the Potency entry in assay [12] and in assay [13] was “inactive” each time. The max response in assay [11] was 5.85%.

Consider `CCc1cccc(C)c1N(C(=O)C(=O)O)C(C)COC` (stereo unspecified), for which the Potency entry in assay [1], in assay [2], in assay [3], in [4], in assay [5] and in assay [6] was “inactive” throughout. The Potency entry in [7], in [8], in [9], in assay [10], in assay [14] and in assay [15] was “inactive” each time. Also, the Potency entry in [12] and in assay [13] was “inactive” in each case. Besides, in assay [11], the max response is 10.9%.

Regarding `CCN(CC)c1ccc(C=O)cc1`, the Potency entry in assay [1], in assay [2], in [3], in assay [4], in assay [5] and in [6] was “inactive” throughout. The Potency entry in assay [7], in assay [9], in assay [10], in [16], in [15] and in assay [12] was “inactive” throughout. Moreover, the Potency result in assay [13] is “inactive”.

As to `CC(C)(C)c1ccc(OC2CCCCC2O)cc1` (stereo unspecified), the Potency result in [1], in assay [2], in [3], in assay [4], in [5] and in assay [7] was “inactive” in each case. The Potency result in assay [9], in assay [10] and in [15] was “inactive” throughout. The Potency in assay [6] was 71.3 µM (active); in assay [12], 54.9 µM (active).

Regarding `CCC(=O)OC/C=C(\C)CCC=C(C)C`, the Potency entry in assay [1], in assay [2], in assay [3], in [4], in [5] and in assay [6] was “inactive” throughout. For the same compound, the Potency result in assay [7], in assay [8], in [9], in assay [10], in assay [16] and in assay [14] was “inactive” in each case. Besides, the Potency entry in [12] and in assay [13] was “inactive” in each case. Further, the max response in assay [11] was -0.115%.

For the compound `CC1=CC[C@@H](C(C)(C)O)CC1`, the Potency entry in assay [1], in [2], in assay [3], in assay [4], in assay [5] and in [6] was “inactive” each time. The Potency entry in [7], in assay [8], in assay [9], in [16], in [14] and in assay [15] was “inactive” throughout. In addition, the Potency result in assay [12] and in assay [13] was “inactive” each time. Moreover, the max response in [11] was 4.47%.

For `CCc1cccc(C)c1N(C(=O)CS(=O)(=O)O)C(C)COC` (stereo unspecified), the Potency result in assay [1], in [2], in [3], in assay [4], in [5] and in assay [6] was “inactive” throughout. Also, the Potency entry in assay [7], in [8], in [9], in assay [10], in [16] and in assay [14] was “inactive” in each case. For the same compound, the Potency result in assay [15], in [12] and in assay [13] was “inactive” each time. Moreover, in assay [11], the max response is -1.03%.

For `Cc1ccc(C2OC[C@@H]3OC(c4ccc(C)cc4)O[C@H]([C@H](O)CO)[C@@H]3O2)cc1` (stereo partly specified), the Potency result in assay [1], in [2], in assay [3], in assay [4], in [5] and in assay [6] was “inactive” in each case. Also, the Potency entry in [7], in assay [9], in assay [10], in assay [15] and in assay [13] was “inactive” each time.

Turning to `CCOC(=O)OC(=O)OCC`, the Potency entry in [1], in assay [2], in [3], in [4], in assay [5] and in assay [6] was “inactive” throughout. Further, the Potency result in assay [7], in assay [8], in assay [9], in assay [10], in assay [16] and in [14] was “inactive” in each case. The Potency result in assay [15], in assay [12] and in [13] was “inactive” in each case. Moreover, the max response in assay [11] was 18.5%.

Turning to `O=C(Nc1ccc([N+](=O)[O-])cc1)Nc1ccc([N+](=O)[O-])cc1` (tested in a mixture with another compound), the Potency entry in [1], in assay [2], in assay [3], in assay [4], in assay [5] and in assay [7] was “inactive” throughout. For the same compound, the Potency entry in assay [9], in [10], in assay [15], in [12] and in assay [13] was “inactive” throughout. The Potency in assay [6] was 17.5 µM (active); in assay [8] it was 4.77 µM (active); in assay [11] it was 4.77 µM (active).
